Screening results: PubChem BioAssay, several laboratories
In the library only some 5.7% were active in any assay of this set; here they are far more common.
Autofluor 339: intrinsic fluorescence of library compounds, ex339/em460 – biochemical, MLSMR library, data from DPM-DC assay, artefact control, profiling panel; compound autofluorescence, ex339/em460 nm, NADH buffer; active compounds read high; 1 = no-compound wells, NADH background; fluorescence fold increase at 10 µM; hit rate 5.5% among 65,000; AID 709;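 active = at 10 µM, mean starting fluorescence two-fold or more over control wells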;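 also: signal is the first read of a kinetic run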
Abs 340nm: absorbance at 340 nm; compound absorbance at 340 nm, fold over control; fold change at 10 µM; 65,000 tested, under 10 active;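 active = at 10 µM dose, initial 340 nm absorbance at least 2 fold that of control wells; inactive = change under 2 fold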;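 also: initial absorbance extrapolated from kinetic A340 decline of NADH oxidation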
DUSP1 inh: human dual specificity phosphatase 1 inhibition; hit rate 0.15% among 65,000; recombinant MKP-1, OMFP hydrolysis fluorescence; inhibition, %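 (compounds tested at a single concentration somewhere between 10 and 100 µM)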;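 active = inhibition above about 50%, limit read from the data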;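 also: 0% = DMSO max control wells and 100% = wells with enzyme stopped by NaOH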
Target sequence (P28562 whole entry, looked up): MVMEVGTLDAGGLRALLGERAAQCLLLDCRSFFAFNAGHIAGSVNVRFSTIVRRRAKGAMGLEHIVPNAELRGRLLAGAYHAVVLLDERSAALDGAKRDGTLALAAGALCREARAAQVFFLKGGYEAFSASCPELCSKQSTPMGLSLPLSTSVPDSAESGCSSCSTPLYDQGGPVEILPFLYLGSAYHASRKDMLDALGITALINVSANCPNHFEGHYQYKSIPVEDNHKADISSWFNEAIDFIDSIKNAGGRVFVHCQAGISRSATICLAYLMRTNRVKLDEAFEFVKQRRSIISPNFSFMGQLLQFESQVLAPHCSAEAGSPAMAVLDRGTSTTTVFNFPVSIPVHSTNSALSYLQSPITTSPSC
Hsp90 block: displaces geldanamycin probe from tumor Hsp90; inhibition, % at 30 µM; P07900; NCI-N417 lysate Hsp90, Cy3B-geldanamycin FP displacement; hit rate 0.35% among 64,000;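 active = inhibition above 50%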;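 also: 0% = tracer plus lysate wells and 100% = tracer alone without lysate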
Cdc25B block: human M-phase inducer phosphatase 2 inhibition; recombinant Cdc25B, OMFP fluorescence Ex485/Em525; hit rate 0.1% among 65,000; inhibition, %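 (compounds tested at 10 µM final in the well)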; P30305; in the data active = inhibition above about 50%
NADH coupling: inhibition of NAD/NADH coupling enzymes, library profiling; coupled PK/LDH NADH assays, four targets; IC50, µM (series often up to 10 µM), for the others: top-dose inhibition; hit rate 0.02% among 65,000; AID 774;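 active = single-dose screening hits from any of four coupled enzyme assays that gave an IC50 when retested across doses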;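 also: the DPM-DC format reads NADH fluorescence rather than 340 nm absorbance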
Numbers without * were called inactive; x = no result given.

SMILES	Autofluor 339	Abs 340nm	DUSP1 inh	Hsp90 block	Cdc25B block	NADH coupling
Cc1cc(NCCCn2ccnc2)n2c(nc3ccccc32)c1C#N	3.4*	1	2	2	-8	1%
CN(C)S(=O)(=O)c1cccc(-c2cn3ccccc3n2)c1	1.8	1	-5	-5	1	2%
CN(C(=O)c1cccnc1)c1nnc(-c2ccccn2)s1	2.2*	0.94	-7	-1	-10	12%
CCN(CC)C(=O)c1sc2nc(-c3ccccn3)[nH]c(=O)c2c1C	3.4*	1.1	21	1	-14	16%
Cc1ccc(NC(=O)NC(=O)N(c2ccccc2)S(C)(=O)=O)cc1	1	1	27	0	-14	2%
Cc1ccc2[nH]c(=O)c(C(c3nnnn3CC3CCCO3)N3CCc4ccccc4C3)cc2c1 (configuration not stated)	1.5	1.1	15	-6	7	12%
CCCC1C2CN(C(C)C)CC=C2C(C#N)=C(N)C1(C#N)C#N (configuration not stated)	4*	1	3	7	-12	13%
c1ccc(-c2nn3c(-c4ccncc4)nnc3s2)nc1	1.1	1	9	-6	15	3%
CCOc1ccccc1NC(=O)NC1CC2CCCC(C1)N2Cc1nnnn1CCc1ccccc1 (configuration not stated)	1.1	0.98	11	0	9	3%
CCOc1ccc2[nH]c(C)c(CN3CCCCC3)c(=O)c2c1	3*	1.1	5	-1	-3	4%
CCOc1ccc(C(=O)NCC(=O)OC(C)C(=O)NCc2ccco2)cc1OCC (configuration not stated)	1.1	0.98	25	-1	-24	7%
COc1ccc(OC)c(-c2nnc(-c3ccc(C)o3)o2)c1	3.9*	1.1	-7	-7	3	11%
CC1(C)C(=O)OC(c2cccs2)C(C)(C)C1=O (configuration not stated)	1.1	1	10	1	0	4%
Cc1cc(NCCN2CCCCC2)n2c(nc3ccccc32)c1C#N	2.7*	0.99	-15	-1	9	2%
CCCOc1ccccc1C1C(C(=O)OC)=CN(C(C)C)C=C1C(=O)OC	3.9*	1.1	18	-1	-9	8%
CCOC(=O)CN1C(=O)C(O)(C2CCc3ccccc3C2=O)c2ccccc21 (configuration not stated)	1.1	1	2	-5	-1	5%
COCCCn1c2nc3ccccc3nc2c2c(=O)n(-c3ccccc3OC)cnc21	2.4*	1.1	20	-5	-5	8%
Cc1cccc(N=c2oc3cc(O)ccc3cc2C(N)=O)c1	3.7*	1.1	13	-5	-2	8%
Cc1cccc(CSC2=NCCN2C(=O)c2ccco2)c1	1.1	1	-6	-3	-16	9%
CC(C)n1c(SCC(=O)N2CCCc3ccccc32)nc2c1c(=O)n(C)c(=O)n2C	1.1	0.96	7	2	-12	5%
O=c1[nH]c2cc3c(cc2cc1CN(CC1CCCO1)S(=O)(=O)c1ccccc1)OCCO3 (configuration not stated)	3.8*	1.1	-8	-2	2	4%
COc1cc(Nc2c3ccc(Cl)cc3nc3ccc(OC)cc23)c2ncccc2c1	x	x	x	14	x	x
COc1ccc(-c2cc(C(F)(F)F)nc(SCCC(=O)N3CCOCC3)n2)cc1	2*	1	-11	-2	-1	9%
COCCCNC(=O)c1ccccc1NS(=O)(=O)c1ccc(C)cc1	1.3	0.97	6	-2	1	3%
CCC(C)(C)n1nnnc1C(c1cc2cc(C)cc(C)c2[nH]c1=O)N1CCCC1 (configuration not stated)	1.7	1.1	32	-5	5	5%
SMILES	Autofluor 339	Abs 340nm	DUSP1 inh	Hsp90 block	Cdc25B block	NADH coupling
Cc1cc(OCc2nn[nH]n2)c2c(-c3ccccc3)cc(=O)oc2c1	2*	1.1	-30	-3	-5	2%
COC(=O)[C@H](C)NC(=O)Nc1ccc(Oc2ccccc2)cc1	1.1	0.99	-10	0	2	8%
NC(=O)c1ccc(-c2ncc(-c3ccccc3)o2)cc1	2.1*	1.2	23	-2	3	11%
COc1ccc(C(=O)COC(=O)CCN=C2NS(=O)(=O)c3ccccc32)cc1OC	1.1	1.1	-6	0	1	3%
COc1cc2cc(C(c3nnnn3Cc3ccc(F)cc3)N3CCCCCC3)c(=O)[nH]c2cc1OC (configuration not stated)	2.1*	1.1	28	-1	10	9%
CCn1ncc(C2=NOC(C(=O)NCc3ccc(Cl)cc3)C2)c1C (configuration not stated)	1.1	0.98	-2	0	-5	2%
Cc1ccc(S(=O)(=O)CCc2ccccn2)cc1	0.95	1	0	-9	-6	3%
CCOC(=O)c1nc2sc3c(c2c(=O)[nH]1)CCCC3	2.5*	1.1	-3	-4	-6	2%
COc1ccc(CC(=O)Nc2cc(C)ccn2)cc1	1.1	1.1	9	-1	-4	6%
CCCCn1c(SCC(=O)Nc2cc(NC(=O)c3ccco3)ccc2C)nc2ccccc2c1=O	1.8	1.1	36	-6	4	10%
O=C(O)c1cc2ccccc2n1-c1ccccc1	1.1	0.99	-2	-5	13	8%
CC1(C)Cc2ccccc2C2CC(O)C(=O)N21 (configuration not stated)	1.1	0.97	10	-3	-9	4%
OC[C@H]1O[C@@H](n2cnc3c(NCCc4ccccc4)ncnc32)C(O)[C@H]1O (some centres not stated)	x	x	x	0	x	x
O=c1c2c3nc4ccccc4nc3n(/N=C/c3cccs3)c2ncn1-c1ccccc1	1.2	1.1	5	-6	8	2%
CC(C)(C)S(=O)(=O)c1ccc2nc3c(n2c1)CCCC3	3.9*	1	22	0	2	15%
COc1ccccc1-c1cc(C(F)(F)F)nc(S(=O)(=O)CCCC(=O)NC(C)C)n1	1.9	1.1	-9	2	-13	11%
C[C@@H]1CCC[C@H](C)N1NC(=O)c1ccc(Cl)c(S(N)(=O)=O)c1	1	0.98	-10	-4	-27	2%
O=C1N2CCCc3cccc(c32)C12Nc1ccccc1S2 (configuration not stated)	1.1	1.1	13	-9	-7	2%
O=C1c2ccccc2C(Nc2ccc3c(c2)OCO3)N1Cc1ccc2c(c1)OCO2 (configuration not stated)	1	0.98	-2	51*	-3	4%
COc1ccc2nc3c(cc2c1)c(NC(=O)c1cccs1)nn3CC(C)C	3.7*	1	-2	-8	-6	11%
Cn1c(=N)c(S(=O)(=O)c2ccc(Cl)cc2)cc2c(=O)n3ccccc3nc21	1.8	0.98	10	-16	6	6%
Cc1ccc(-c2oc3ncnc(N)c3c2-c2ccc(C)cc2)cc1	3.5*	1.1	1	3	-9	4%
COc1ccc2[nH]c(=O)c3c(c2c1)OC(C)(C)C=C3	2.5*	1.1	-10	3	-26	14%
CN(Cc1c(O)ccc2c1oc(=O)c1ccccc12)C1CCCCC1	1.2	1.1	-15	-3	-10	8.8µM*
COC(=O)COc1ccc(S(=O)(=O)N2CCOCC2)cc1C	1.2	1	-3	-3	-4	5%
